This is a sample that favours compounds with a hit; in the whole collection about 1.3% have one here.
ADAM10 inh: inhibits human ADAM10; recombinant ADAM10, EDANS/DABCYL FRET peptide cleavage, 3 h; 0.62% of 370,000 active; inhibition, % at 7 µM; AID 720582; O14672;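 active means inhibition above a per-campaign cutoff equal to the mean of compounds falling between control-based bounds plus 3 SD, cut at about 20% in these data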;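 further: 0% = DMSO wells while the 100% control is not disclosed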
NPR2 activator: GC-B (human) receptor activation | 0.11% of 370,000 active | activation, % at 10 µM | HEK293-GC-B cells, CNP EC30, cGMP TR-FRET; 0% at EC30 CNP, 100% saturating CNP;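 active means activation at 10 µM reaching about 35% in either raw or pattern-adjusted values, limit read from the data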
NPR1 activator: GC-A (human) enzyme activation | P16066 | activation, % at 10 µM | 0.14% of 370,000 active | AID 1671463 | HEK293 GC-A cells, cGMP TR-FRET, EC30 ANP; 0% at EC30 ANP, 100% saturating ANP; in the data active means activation above about 40%
ADAM17 inh: inhibits human ADAM17 | P78536 | recombinant ADAM17, EDANS/DABCYL FRET peptide cleavage | inhibition, % at 6.95 µM | 0.83% of 370,000 active | AID 720648;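 active means inhibition above the mean of compounds lying between control limits plus 3 SD, set per campaign, cut at about 8.5% in these data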;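 further: 0% = DMSO-only wells as the low control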
ADAM10 ctr: counter-screen for ADAM17 exosite inhibitors: inhibitors of human ADAM10; shares compounds with ADAM17 inh; recombinant ADAM10, EDANS/DABCYL FRET peptide cleavage, 3 h; inhibition, % at 6.95 µM; 47% of 2,900 active;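 active means mean inhibition over the triplicate runs exceeds the activity threshold set in the earlier primary screen, cut at about 20% in these data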;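 further: 0% = DMSO wells and 100% = marimastat wells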
ADAM17 confirm: human ADAM17 inhibition, confirmation | 65% of 2,900 active | recombinant ADAM17, EDANS/DABCYL QFRET peptide cleavage | shares compounds with ADAM17 inh | inhibition, % at 6.95 µM | AID 743257;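 active means mean inhibition across replicates above the hit cutoff set in the primary screen, cut at about 8.5% in these data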;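 further: 0% = DMSO wells and 100% = marimastat wells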
An asterisk follows results filed as active; . = no result shown.

SMILES	ADAM10 inh	NPR2 activator	NPR1 activator	ADAM17 inh	ADAM10 ctr	ADAM17 confirm
CN(Cc1ccccc1)C(=O)c1ccc(NC(=O)Cc2ccc(NC(=O)C3CCN(C(=O)C4CCCC4)CC3)cc2)cc1	3	0	0	9.1*	33*	9.2*
O=C(Oc1cccc(NC(=O)c2cccs2)c1)c1cccc(S(=O)(=O)N2CCCC2)c1	18	7	5	11*	27*	17*
ON=C1c2ccccc2-c2ccc(F)cc21	7	-3	9	0	.	.
CC(C)C(C(=O)NCc1ccco1)N(C(=O)CNS(=O)(=O)c1ccccc1)C1CCCC1 (centres undefined)	8	2	-4	10*	0	3
O=S(=O)(c1ccc2c(c1)OCCO2)N1CCN(c2cccc(Cl)c2)CC1	9	-2	-2	8	.	.
O=C(C1=C[C@@H](C2CCCCC2)C[C@@H](OCc2ccc(CO)cc2)O1)N1CCN(Cc2ccc3c(c2)OCO3)CC1	18	4	1	10*	27*	18*
O=C1OCCN1C(=O)[C@H]1[C@H](c2ccc([N+](=O)[O-])cc2)C(c2ccccc2)=NN1c1ccc(Br)cc1	17	1	-3	11*	15	12*
CC1CCCCN1S(=O)(=O)c1ccc(S(=O)(=O)N(Cc2ccccc2)Cc2ccco2)cc1 (centres undefined)	15	7	1	16*	20*	12*
O=C1CC(N(CCc2ccccc2)C(=S)Nc2ccccc2)C(=O)N1c1ccccc1 (centres undefined)	17	-10	-6	8.7*	11	8.9*
Cn1nnnc1Sc1ncnc2scc(-c3ccccc3C(F)(F)F)c12	-1	-7	2	1	.	.
Cc1ccc(C)c(NC(=O)CSc2nnc(-c3cc(C)[nH]n3)n2N)c1	-4	2	4	11*	-3	-2
NC(=O)CC[C@@H]1NC(=O)[C@H](CO)NC(=O)c2cc([N+](=O)[O-])cc(I)c2OCC[C@@H](C(N)=O)NC1=O	17	4	3	10*	12	5
CC(C)(C)C(=O)Nc1cc(NC(=O)C(C)(C)C)cc(C(=O)NNC(=O)c2ccncc2)c1	0	1	0	1	.	.
COc1ccc(OC)c(C(c2nnnn2Cc2ccco2)N2CCN(C)CC2)c1 (centres undefined)	7	-12	-14	0	.	.
CN(C)S(=O)(=O)c1cccc(C(=O)N2CCN(Cc3ccccc3)CC2)c1	-2	.	.	-2	.	.
CC(C)CC1NC(=O)c2cc(Cl)ccc2-n2c1nc1cc(F)ccc1c2=O (centres undefined)	3	-2	-4	8.7*	0	-1
CCNC(=S)N/N=C/c1cn(Cc2ccccc2F)c2ccccc12	12	44*	41*	9.1*	18	20*
COC(=O)CN1C(=O)COc2ccc(S(=O)(=O)N3CCCCC3)cc21	-10	3	2	-2	.	.
CCN1C(=O)[C@H]2[C@@H](c3ccc(-c4ccccc4)c(OC)c3)N[C@@](CC(C)C)(C(=O)OC)[C@H]2C1=O	-90	1	-3	-22	.	.
COc1ccccc1CN(C)C[C@@H]1OCc2cnnn2CCCC(=O)N([C@H](C)CO)C[C@H]1C	0	-5	-1	8.7*	-2	-1
COc1ccc(-n2c(SCC(=O)N(CC(C)C)CC(C)C)nnc2-c2ccncc2)cc1	-4	0	0	-1	.	.
CSc1ccc(-c2nnn(Cc3ccc(Br)cc3)n2)cc1	-4	0	0	-6	.	.
COc1ccc(-c2noc(C3CCCN(C(=O)Nc4ccc(C)c(F)c4)C3)n2)cc1 (centres undefined)	5	-4	-1	9.8*	18	9.2*
Cc1ccc(S(=O)(=O)N(C)C[C@@H]2OCCCC[C@@H](C)Oc3ccc(NS(=O)(=O)c4c(C)noc4C)cc3C(=O)N([C@H](C)CO)C[C@@H]2C)cc1	0	-1	2	6	.	.
COc1cc(C2c3cc4c(cc3C3OC(=O)C2C3CO)OCO4)cc(OC)c1OC (centres undefined)	-2	-1	-9	-6	.	.
Nc1[nH]c(C(=O)c2ccc(Br)cc2)c(-c2ccc(Cl)cc2[N+](=O)[O-])c1C(=O)NCCc1c[nH]c2ccccc12	5	-9	-12	9.3*	15	14*
CCNc1nc(C23CC4CC(CC(C4)C2)C3)cs1	1	5	3	0	.	.
COc1cccc(NC(=O)c2ccccc2-c2nc(-c3cccc(C)c3)no2)c1	25*	-3	-6	9.6*	26*	15*

Screening results deposited in PubChem BioAssay by several laboratories.
